Screening results as filed in PubChem.
Cruzain inh Det = qHTS Assay for Promiscuous and Specific Inhibitors of Cruzain (with detergent). Cruzipain (Trypanosoma cruzi), P25779. purified cruzain, Z-FR-AMC fluorescence, 0.01% Triton. Potency, µM, for the others: max response, negative = inhibition, most hits filed as inhibitors. 200,000 compounds, 0.43% hits. AID 1478, 2009;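 also: plate controls were neutral wells for no effect and buffer without enzyme for full effect; nearly all actives have a fitted effect of over 40% in size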
Target sequence (P25779 123-467 limits assumed): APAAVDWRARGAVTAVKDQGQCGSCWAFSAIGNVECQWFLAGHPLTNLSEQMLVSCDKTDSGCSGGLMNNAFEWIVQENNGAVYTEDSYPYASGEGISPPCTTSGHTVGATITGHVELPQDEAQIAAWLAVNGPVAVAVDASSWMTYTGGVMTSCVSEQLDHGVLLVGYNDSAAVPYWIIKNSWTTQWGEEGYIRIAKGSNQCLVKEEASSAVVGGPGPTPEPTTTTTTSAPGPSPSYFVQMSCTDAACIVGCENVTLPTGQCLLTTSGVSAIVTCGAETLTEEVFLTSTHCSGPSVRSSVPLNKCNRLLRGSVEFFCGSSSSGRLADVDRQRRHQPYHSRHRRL
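Detergent-containing arm of a paired screen for aggregation-based inhibition: 0.01% Triton X-100 present. Cruzain at 1.5 nM cleaved 2 uM Z-FR-AMC at pH 5.5 with 5 mM DTT; AMC fluorescence gain over 60 s measured activity.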
Cruzain noTriton = qHTS Assay for Promiscuous and Specific Inhibitors of Cruzain (without detergent); Cruzipain (Trypanosoma cruzi), P25779; purified cruzain, Z-FR-AMC fluorescence, no detergent; Potency, µM, without a hit: max response, negative = inhibition, actives largely listed as inhibitors; 200,000 compounds, 2.3% hits;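 also: plate controls were enzyme without inhibitor for no effect and buffer without enzyme for full effect; nearly all actives have a fitted effect of over 40% in size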
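Detergent-free condition (0.00005% Triton X-100) in acetate buffer pH 5.5 with DTT. 1.5 nM enzyme and compound were pre-mixed 15 min, then 2 uM Z-FR-AMC substrate added; reaction progress from fluorescence change between first and third reads (60 s).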
* = called active by the depositor; ? = inconclusive. The list is not random: actives were taken first. Their share in the collection is about 2.4%. Calls follow the shape of the dose curve; as a rule, active = well fitted curve in the direction sought with a large enough effect; inconclusive = small, poorly fitted or top-dose-only effect, or another doubt; inactive = no such curve, though single readings can be large; an effect the other way counts as inactive or inconclusive. Potency is read from the fitted curve at half-maximal effect.

SMILES | Cruzain inh Det | Cruzain noTriton
CC(C)CCNC(=O)c1ccc2c(c1)N(Cc1cccc(Cl)c1)C(=O)c1ccccc1S2 | 0.9% | ?
COc1ccc(-c2nnc3ccc(SCC(=O)Nc4nc5ccccc5s4)nn23)cc1OC | -3.8% | ?
Cc1cccc(C(=O)NCCc2nc3ccccc3n2CCC(C)C)c1 | 12.6µM* | 20.4%
CCCN(CC1CC1)c1nc(N)c(C#N)c(CC#N)c1C#N | -6.2% | -8.9%
CCCCC/C=C\C/C=C\C/C=C\C/C=C\CCCC(=O)O[C@@H](CO)COCCCCCCCCCCCCCCCC | 2.5% | 9.9%
CN(C)S(=O)(=O)c1ccc(NC(=O)c2cc(F)c(F)cc2Cl)cc1 | -3.6% | 10.5%
CCc1ccc(/C=C2/SC(=S)N(CC(=O)Nc3nc4ccccc4s3)C2=O)cc1 | -7.8% | 3.16µM*
CN(C)c1ccc(C(CNC(=O)c2ccccc2Br)c2c[nH]c3ccccc23)cc1 (stereo not drawn) | -3.2% | 25.1µM*
CCC(=O)Nc1cccc(NC(=O)c2ccc(C)c([N+](=O)[O-])c2)c1 | -7.7% | -1.4%
COc1cccc(-n2c(SCc3ccc(F)cc3)nc3c([nH]c4ccccc43)c2=O)c1 | -1.0% | 10µM*
COc1ccc(-c2nn(-c3ccccc3)cc2C(=O)OCC(=O)c2ccc(C)c([N+](=O)[O-])c2)cc1 | 2.4% | 25.1µM*
CCCCCCCCCCCCCCCCCCNC(=O)OCC(COP(=O)([O-])OCC[n+]1ccsc1)OC (stereo not drawn) | 2.1% | ?
CC(C)c1ccc(NC(=O)CCNS(=O)(=O)c2ccc3c(c2)CCCC(=O)N3)cc1 | -2.3% | -15.4%
O=C1CCCN1CCCNc1ncnc2c1[nH]c1ccc(Cl)cc12 | 25.1µM* | 15.8µM*
O=C(CSc1nnc2[nH]c(=O)cc(-c3ccccc3)n12)Nc1cc(C(F)(F)F)ccc1Cl | -1.1% | -12.7%
NC(Cc1cc(I)c(Oc2ccc(O)c(I)c2)c(I)c1)C(=O)O (stereo not drawn) | 1.9% | -10.1%
N#Cc1ccc(NC(=O)Nc2ccc(Cl)cc2)cc1 | -0.7% | 10µM*
C(=C\c1nc2ccccc2[nH]1)/c1ccccc1 | -20.8% | 20µM*
O=C(CN1CCc2ccccc21)NCc1ccc2c(c1)OCO2 | -1.8% | -4.2%
Nc1c(C(=O)NC2CCCC2)sc2nc(-c3cccs3)ccc12 | -3.6% | 25.1µM*
CC(=O)c1ccc(-c2ccc(-c3cc(=O)oc4c(C(C)C)ccc(C)c34)cc2)cc1 | -2.2% | 8.91µM*
Cc1cccc(CN(CC(=O)N/N=C/c2ccco2)S(=O)(=O)c2ccc(Cl)cc2)c1 | -2.6% | 16.9%
Cc1nc(N2CCCC2)ncc1C(=O)Nc1ccccc1 | -2.9% | -3.7%
O=C(CNc1cccc(Cl)c1)c1ccc(Cl)cc1 | 6.6% | 31.6µM*
Cc1ccc(S(=O)(=O)CC(=O)Nc2sc3c(c2C#N)CCCCC3)cc1 | -3.0% | -10.1%
SMILES | Cruzain inh Det | Cruzain noTriton
Cc1nnc(NC(=O)C2c3ccccc3Oc3ccccc32)s1 | -4.6% | 8.2%
COc1ccc(-c2ccc(C#N)c(SCC(=O)NCCc3ccccc3)n2)cc1OC | 3.4% | 0.5%
CCCCC#Cc1nc(N)c2ncn([C@@H]3O[C@H](C(=O)NCC)[C@@H](O)[C@H]3O)c2n1 | -1.9% | ?
Cc1ccccc1Nc1oc(-c2ccccc2)nc1-c1cccs1 | 0.0% | -13.5%
CCCCC(=O)N(C)C | 4.8% | 0.6%
CCN(CCCNC(=O)Cn1ncc2c3ccccc3n(C)c2c1=O)c1cccc(C)c1 | -2.1% | -5.7%
Cc1cc2oc(=O)cc(-c3ccccc3)c2c(C)c1-c1cccc(N)c1 | 2.3% | ?
Cc1ccc(C)c2c(SC(C)C(=O)NCc3ccco3)nc(-c3ccccc3)nc12 (stereo not drawn) | -7.6% | 3.98µM*
COc1ccc(NC(=O)c2c(NCc3ccc(N(C)C)cc3)sc3c2CCC3)cc1 | -5.6% | -12.4%
Cn1c(O)c(C2=c3ccccc3=NC2=O)sc1=Nc1ccc(Cl)cc1 | -9.8% | 25.1µM*
O=S(=O)(c1ccccc1)c1nc(-c2ccc(Cl)cc2Cl)oc1N1CCCCCC1 | -1.8% | 7.1%
Cc1cccc(C)c1Nc1c(-c2ccccc2Cl)nc2cnccn12 | -5.9% | 12.9%
CCc1ccc(NC(=O)c2cc3nc(-c4ccc(C)cc4)cc(C(F)(F)F)n3n2)cc1 | 0.2% | ?
Cc1ccc(CC(=O)Nc2nc3ccccc3s2)cc1 | -11.0% | -10.1%
Cc1ccc(/C=C(\C#N)C(=O)Nc2ccc(Br)cc2)o1 | -0.2% | -13.4%
O=C(Nc1ccccc1C(=O)OCc1cc(=O)n2nc(C3CC3)sc2n1)c1cccc(Cl)c1 | 0.7% | ?
N#Cc1c(NC(=O)CCn2cnc3ccccc3c2=O)oc(-c2ccccc2)c1-c1ccccc1 | 5.4% | 31.6µM*
Cc1cc(OCC(=O)NCCc2nc3ccccc3[nH]2)cc(C)c1Cl | 8.91µM* | 4.4%
CC(=O)c1ccc(NC(=O)c2ccc3c(c2)N(Cc2cccc(Cl)c2)C(=O)c2ccccc2S3(=O)=O)cc1 | -1.8% | 10µM*
COCCn1cc(C(=S)N2CCOCC2)c2ccccc21 | 0.8% | -5.0%
CC(=O)Nc1ccc(-c2cc(-c3ccccc3)nc(-c3ccccc3)n2)cc1 | -2.5% | ?
Cc1cc(C(=O)Nc2nnc(C3CCCCC3)s2)cs1 | 12.8% | ?
O=C(CN1C(=O)c2ccccc2C1=O)Nc1ccc2c(c1)OCO2 | 1.1% | -15.4%
COc1ccc(C(=O)COC(=O)c2cc(-c3cccs3)nc3ccccc23)cc1 | -4.2% | 20µM*
CC(=O)[C@H](CC(C)C)NC(=O)[C@@H](CC(C)C)NC(=O)[C@H](CC(C)C)NC(=O)OCc1ccccc1 | 0.0035µM* | 0.0126µM*
SMILES | Cruzain inh Det | Cruzain noTriton
Cc1ccc(-c2nc(S(=O)(=O)c3ccccc3)c(N3CCN(c4ccccc4)CC3)o2)cc1 | -1.0% | -8.8%
Cc1ccc(Cl)cc1NC(=O)Cn1c(=O)n(C(C)C)c(=O)c2oc3ccccc3c21 | -0.9% | 6.7%
CN(CC(=O)O)Cc1c[nH]c2ccccc12 | 2.9% | 11.2%
O=S(=O)(CCC(F)=C(F)F)c1nnnn1C1CCCCC1 | 1.4% | -5.2%
Cc1ccc(CSCCC(=O)N2CCN(c3ccc(F)cc3)CC2)cc1 | 1.2% | 18.8%
CCN1CCN(C(=O)c2ccc3c(c2)N(Cc2cccc(Cl)c2)C(=O)c2ccccc2S3=O)CC1 (stereo not drawn) | -0.5% | -0.5%
Cc1ccc(-c2nc(CS(=O)(=O)CC(=O)N3CCN(c4cccc(C)c4C)CC3)c(C)o2)cc1 | 4.0% | -7.3%
CN1CCN(CCCBr)CC1 | -5.9% | 9.5%
Cc1cccc(C(=O)N(Cc2ccccc2F)C2CCS(=O)(=O)C2)c1 (stereo not drawn) | -1.8% | 2.0%
COc1cc(NC(=O)COC(=O)CNS(=O)(=O)c2ccc(F)c(F)c2F)cc(OC)c1 | 28.2µM* | 25.1µM*
CCS(=O)(=O)N1CCC(n2c(C(F)(F)F)nc3cccnc32)CC1 | 0.9% | -12.2%
